Among the data in PubChem BioAssay (NCI) are growth values, retold here.

The panel holds about 83,000 compounds, 20% with a hit somewhere; the sample as a whole holds those more often.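 Cell lines were cultured in 96-well plates, exposed to a single compound concentration, and assessed for percent growth 48 hours later.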 Unmarked numbers belong to inactive results. Activity calls are given as the source filed them. How the source made its calls: active means growth percent below 10; inactive means the rest.

What all share (test): NCI-60 one-dose screen, 48 h (100 = growth as untreated, 0 = no growth, -100 = all killed)
Settings in all cases: 10 µM unless noted

The subject of assay [1] is EKVX NSCLC.
Assay [2] relates to SN12C renal.
In assay [3] the test system is UO-31 renal.
The subject of assay [4] is TK-10 renal.
For assay [5], the system named is ACHN renal.
Assay [6] concerns CAKI-1 renal.
Assay [7] relates to CCRF-CEM leukemia.
Assay [8] concerns MOLT-4 leukemia.
For assay [9], the system named is SR leukemia.
Assay [10] deals with RPMI-8226 leukemia.
The subject of assay [11] is OVCAR-8 ovarian.
Assay [12] relates to OVCAR-5 ovarian.
Assay [13] concerns SK-OV-3 ovarian.
In assay [14] the test system is IGROV1 ovarian.
In assay [15] the test system is OVCAR-3 ovarian.
The test system of assay [16] is HS 578T breast.
In assay [17] the test system is NCI/ADR-RES ovarian.
For assay [18], the system named is T-47D breast.
Assay [19] deals with OVCAR-4 ovarian.

Consider `COc1cc(/C=C/C(=O)c2ccc(F)cc2)ccc1Oc1nc(NCCO)nc(N2CCOCC2)n1`, for which the growth in [1] is 82.8%; in assay [2], 84.6%; in assay [3], 61.2%; in [4], 146%; in assay [5], 70.9%; in [6] it was 71.9%. Moreover, the growth is 4.33% (active) in assay [7]; 6.59% (active) in [8]; -0.24% (active) in assay [9]; -1.38% (active) in assay [10]; 86.1% in [11]; 98.8% in assay [12]. Besides, the growth was 113% in [13]; 70.6% in assay [14]; 98.8% in [15]; 83.8% in assay [16]; 78.9% in assay [17]; 96.5% in assay [18].
As for `Cn1c(SCC(=O)Nc2ccc(-c3nc4ccc([N+](=O)[O-])cc4[nH]3)cc2)nc2ccccc2c1=O`, the growth was 84.5% in [1]; 91.1% in assay [2]; 84.7% in [3]; 132% in [4]; 65.6% in [5]; 45.9% in [6]. In addition, the growth in [7] was 86.8%; in assay [8], 77.5%; in assay [9], 82.4%; in assay [10], 94.7%; in assay [11], 77.8%; in assay [12], 96%. Besides, the growth in [19] was 67.5%; in assay [13] it was 120%; in [14], 75.9%; in [15], 90.6%; in assay [16] it was 81.5%; in [17], 88.9%. Further, in assay [18], the growth is 72.1%.
In the case of `COc1ccc(C(=O)/C=C/c2ccc(OCc3ccc(Cl)cc3)c(OC)c2)cc1OC`, the growth in [1] is 62.2%; in assay [2], 76.6%; in assay [3], 54.1%; in assay [4], 110%; in [5] it was 73.4%; in [6], 59.7%. For the same compound, the growth in assay [7] is 22.5%; in assay [9] it was 7.68% (active); in assay [10], -2.25% (active); in assay [11] it was 58.4%; in assay [12] it was 100%; in assay [19], 68.6%. Besides, the growth was 82.9% in assay [13]; 73.5% in assay [14]; 78.5% in assay [15]; 82% in [16]; 55.2% in assay [17]; 50.6% in assay [18].
With `Cc1cc(C(NC(=O)CCCCCNc2cccc3c2C(=O)N(C2CCC(=O)NC2=O)C3=O)c2cccnc2)c(O)c2ncccc12` (stereo not drawn), the growth was 34.3% in assay [1]; 20.1% in assay [2]; 18.7% in [3]; 19.2% in [4]; 35.6% in [5]; 14.2% in assay [6]. The growth in assay [7] was -4.83% (active); in assay [8], 1.29% (active); in [9], 11.6%; in [10], 14.6%; in assay [11], 11.1%; in assay [12], 49.8%. In addition, the growth in [19] was 19.4%; in assay [13] it was 25.4%; in assay [14] it was 9.13% (active); in assay [15], 14.2%; in [16] it was 1.22% (active); in [17] it was 79.6%. In addition, in assay [18], the growth was 12.1%.
As for `CCCC(=O)NC(c1cccc(N(C)C)c1)c1cc(C)c2cccnc2c1O` (stereo not drawn), the growth in [1] was 73.8%; in [2], 78.2%; in assay [3], 31.9%; in [4], 84.9%; in assay [5], 38.2%; in [6] it was 48.3%. In addition, the growth is 24.1% in assay [7]; 22.9% in assay [8]; 21.7% in [9]; 63.8% in [10]; 44% in assay [11]; 87.4% in assay [12]. Further, the growth was 53.1% in [19]; 56.5% in assay [13]; 40% in [14]; 8.33% (active) in assay [15]; 71.4% in assay [16]; 22.6% in assay [17]. Further, in [18], the growth is 56.6%.
Take `COC(=O)C1CCCN(S(=O)(=O)/N=C2\NC(=O)NC2=C(Cl)Cl)C1` (stereo not drawn): the growth in assay [1] is 104%; in assay [2], 102%; in assay [3] it was 92.2%; in assay [4] it was 74.6%; in assay [5] it was 109%; in assay [6], 102%. The growth was 58% in assay [7]; 96.3% in assay [8]; 28.6% in assay [9]; 0.297% (active) in assay [10]; 105% in assay [11]; 130% in [12]. Also, the growth in [19] is 119%; in assay [13] it was 106%; in assay [14], 107%; in assay [15] it was 122%; in [16], 110%; in [17], 111%. The growth in [18] was 68.2%.
As to `COc1cc(/C=C/C(=O)c2cc(OC)c(OC)c(OC)c2)ccc1Oc1nc(NCCO)nc(N2CCOCC2)n1`, the growth was 11.2% in assay [1]; 9.45% (active) in assay [2]; 20.9% in assay [3]; 20.9% in [4]; -52.5% (active) in assay [5]; 15.6% in [6]. Besides, the growth is 0.121% (active) in [7]; -0.481% (active) in assay [9]; -24.9% (active) in assay [10]; 21.2% in assay [11]; 18.3% in [12]; 20% in assay [19]. Also, the growth in assay [13] was 7.04% (active); in assay [14], 1.1% (active); in assay [15] it was -3.03% (active); in assay [16], 7.51% (active); in [17], 64.5%; in assay [18], 19.2%.
For `COc1cc(/C=C/C(=O)c2ccccc2)ccc1Oc1nc(NCCO)nc(N2CCOCC2)n1`, the growth was 95.5% in [1]; 97.3% in assay [2]; 80.8% in assay [3]; 124% in [4]; 98.4% in assay [5]; 86.2% in assay [6]. In addition, the growth was 30.3% in assay [7]; 8.72% (active) in [9]; 54.5% in assay [10]; 99.1% in assay [11]; 108% in [12]; 109% in [19]. Further, the growth in assay [13] is 99.3%; in assay [14], 100%; in assay [15], 124%; in assay [16], 98%; in assay [17], 107%; in assay [18] it was 93.6%.
